Measured values reported in the supplement of paper PMC7411054.
Structures can show the parent of a compound that is named as a salt.

Experiments:
Experiment in all cases: lowest phenotypically active concentration; higher = less potent
Settings in all cases: treatment time: 24 h
A549-TP53BP1-CLTA = system: A549-TP53BP1-CLTA
How it was run: (§1)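 Live-cell features were measured per well and normalised to solvent control wells after fifteen gene-edited A549, HepG2 and WPMY1 reporter lines had been treated for 24 h at 0.3, 1, 3 or 9 µM in four wells each. A condition was deviating when ≥3 of 4 wells sat beyond the 95th percentile of control Euclidean distances. It was reproducible when the median replicate Pearson correlation exceeded the 95th percentile of non-replicates. Phenotypic activity demanded both.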

A549-TUBA1B-RELA = system: A549-TUBA1B-RELA
How it was run: as §1

HepG2-ACTB-RAB5A = system: HepG2-ACTB-RAB5A
How it was run: as §1

HepG2-CANX-COX4 = system: HepG2-CANX-COX4
How it was run: as §1

HepG2-TP53BP1-CLTA = system: HepG2-TP53BP1-CLTA
How it was run: as §1

HepG2-TUBA1B-RELA = system: HepG2-TUBA1B-RELA
How it was run: as §1

WPMY1-ACTB-RAB5A = system: WPMY1-ACTB-RAB5A
How it was run: as §1

WPMY1-CANX-COX4 = system: WPMY1-CANX-COX4
How it was run: as §1

WPMY1-TP53BP1-CLTA = system: WPMY1-TP53BP1-CLTA
How it was run: as §1

WPMY1-TUBA1B-RELA = system: WPMY1-TUBA1B-RELA
How it was run: as §1

Measured: lowest phenotypically active concentration

CC[C@H]1CN2CCc3cc(OC)c(OC)cc3[C@@H]2C[C@@H]1C[C@H]1NCCc2cc(OC)c(OC)cc21 [emetine]
≤ 0.3 µM: all assays above

COc1ccc2c(c1)/C(=C/c1c[nH]cn1)C(=O)N2
3 µM: WPMY1-ACTB-RAB5A
1 µM: all other assays above

C[C@@H]1O[C@@H](O[C@H]2C[C@@H](O)[C@]3(CO)[C@H]4[C@H](O)C[C@]5(C)[C@@H](C6=CC(=O)OC6)CC[C@]5(O)[C@@H]4CC[C@]3(O)C2)[C@H](O)[C@H](O)[C@H]1O [Strophantine octahydrate]
1 µM: A549-TUBA1B-RELA
≤ 0.3 µM: all other assays above

COC[C@H]1OC(=O)c2coc3c2[C@@]1(C)C1=C(C3=O)[C@@H]2CCC(=O)[C@@]2(C)C[C@H]1OC(C)=O [wortmannin]
9 µM: A549-TP53BP1-CLTA
3 µM: A549-TUBA1B-RELA

CCCCCC[C@H]1C(=O)O[C@H](C)[C@H](NC(=O)c2cccc(NC=O)c2O)C(=O)O[C@@H](C)[C@@H]1OC(=O)CC(C)C [antimycin a]
≤ 0.3 µM: all assays above

C/C=C(/C)C(=O)O[C@H]1C(C)=C2[C@H]([C@@H]1OC(=O)CCCCCCC)[C@@](C)(OC(C)=O)C[C@H](OC(=O)CCC)[C@@]1(O)[C@H]2OC(=O)[C@@]1(C)O [Thapsigargin]
≤ 0.3 µM: all assays above

C[C@]12CC[C@H](O)C[C@H]1CC[C@@H]1[C@@H]2C[C@@H](O)[C@]2(C)[C@@H](C3=CC(=O)OC3)CC[C@]12O [Digoxigenin]
≤ 0.3 µM: A549-TP53BP1-CLTA | A549-TUBA1B-RELA
3 µM: HepG2-CANX-COX4
1 µM: all other assays above

COc1ccc(CCN2CCC(Nc3nc4ccccc4n3Cc3ccc(F)cc3)CC2)cc1 [astemizole]
1 µM: A549-TUBA1B-RELA | HepG2-TUBA1B-RELA
9 µM: WPMY1-TP53BP1-CLTA
3 µM: all other assays above

CC(C)(C)c1cc(C=C(C#N)C#N)cc(C(C)(C)C)c1O [Malonoben]
3 µM: A549-TP53BP1-CLTA
1 µM: all other assays above

Cc1sc2c(c1C)C(c1ccc(Cl)cc1)=N[C@@H](CC(N)=O)c1nnc(C)n1-2
≤ 0.3 µM: all assays above

C[C@H]1O[C@@H](O[C@H]2[C@@H](O)C[C@H](O[C@H]3[C@@H](O)C[C@H](O[C@H]4CC[C@@]5(C)[C@H](CC[C@@H]6[C@@H]5CC[C@]5(C)[C@@H](C7=CC(=O)OC7)[C@@H](O)C[C@]65O)C4)O[C@@H]3C)O[C@@H]2C)C[C@H](O)[C@@H]1O [Gitoxin]
≤ 0.3 µM: all assays above

C=C1[C@@H](C)[C@H]2[C@H](Cc3ccccc3)NC(=O)[C@]23OC(=O)C=C[C@H](O)CCC[C@@H](C)CC=C[C@H]3[C@@H]1O [Cytochalasin B]
1 µM: A549-TUBA1B-RELA | HepG2-ACTB-RAB5A | HepG2-CANX-COX4 | WPMY1-ACTB-RAB5A | WPMY1-CANX-COX4
3 µM: all other assays above

Cc1cc2c(C(C)C)c(O)c(O)c(C=O)c2c(O)c1-c1c(C)cc2c(C(C)C)c(O)c(O)c(C=O)c2c1O [gossypol]
3 µM: WPMY1-TP53BP1-CLTA
9 µM: all other assays above

C/C=C(/C)C(=O)O[C@H]1CC[C@@]2(C)[C@@H]3CC[C@H]4[C@]5(O)C[C@H](O)[C@@]6(O)[C@@H](CN7C[C@@H](C)CC[C@H]7[C@@]6(C)O)[C@]5(O)C[C@@]42O[C@]13O [Veratrine]
9 µM: HepG2-TUBA1B-RELA

CN1C(=O)CN=C(c2ccccc2)c2cc(Cl)ccc21 [diazepam]
9 µM: HepG2-ACTB-RAB5A

Cc1c(C(=O)c2cccc3ccccc23)c2cccc3c2n1[C@H](CN1CCOCC1)CO3 [WIN 55,212-2 mesylate]
9 µM: WPMY1-ACTB-RAB5A | WPMY1-CANX-COX4 | WPMY1-TP53BP1-CLTA
